Sampled rows, rich in hits. Any-hit rate of the full collection: about 0.45%.
Menin-MLL TR inh = inhibitors of human menin-MLL interaction, mutant MLL peptide; O00255; Menin + Texas Red MLL mutant peptide, fluorescence polarization; Potency, µM (doses to about 61.6 µM), for the others: top-dose FP activity change, negative = inhibition, hits mostly inhibitors; actives 0.23% (n = 270,000); active = well fitted inhibition curve with a large enough effect in the polarisation, with a control signal flat, not every such curve was filed as active; inconclusive = small, poorly fitted or top-dose-only effect, or effect the other way, or a change in a side signal; inactive = no such curve, though single readings can be large or run the other way; the % refers to the polarisation; also: potency is read from the fitted curve at half-maximal effect; % of control where 0% means no effect
CXXC DNA block = inhibitors of human MLL CXXC domain-DNA interaction | Q03164 | MLL-CXXC / FITC-HOXA9 DNA fluorescence polarization | Potency, µM (highest dose often 115 µM), for the others: at the highest dose activity change, negative = inhibition, most hits filed as inhibitors | actives 0.037% (n = 290,000) | AID 2662; active = well fitted inhibition curve with a large enough effect in the polarisation, with a control signal flat, not every such curve was filed as active; inconclusive = small, poorly fitted or top-dose-only effect, or effect the other way, or a change in a side signal; inactive = no such curve, though single readings can be large or run the other way; the % refers to the polarisation; also: potency is read from the fitted curve at half-maximal effect
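Purified MLL-CXXC (added from a 7 uM solution) was preincubated 5 min at ambient with pinned compounds in 50 mM Tris-HCl pH 7.5, 50 mM NaCl, 1 mM DTT, 0.05% BSA. Fluorescein-labeled HOX-A9 DNA (50 nM solution) followed, 30 min, then polarization read.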
Menin-MLL FL inh = inhibitors of human menin-MLL interaction, wild-type MLL peptide; Fluorescence polarization, fluorescein-MLL peptide displacement from menin; FP activity change, % at 61.4 µM; 290,000 tested, under 10 active; active = well fitted curve in the direction sought with a large enough effect in the polarisation, not every such curve was filed as active; inconclusive = small, poorly fitted or top-dose-only effect, or effect the other way, or a change in a side signal; inactive = no such curve, though single readings can be large or run the other way; the % refers to the polarisation; also: % of control where 0% means no effect
ASM inhibitor = human S-ASM enzyme inhibition. P17405. placental ASM, HMU-PC fluorogenic substrate, 60 min. Potency, µM (series often up to 57.5 µM), inactives show at the highest dose activity change, negative = inhibition, actives largely listed as inhibitors. actives 0.006% (n = 340,000). AID 504937; active = well fitted inhibition curve with a large enough effect; inconclusive = small, poorly fitted or top-dose-only effect; inactive = no such curve, though single readings can be large or run the other way; also: potency is read from the fitted curve at half-maximal effect
Target sequence (P17405 47-631 limits assumed): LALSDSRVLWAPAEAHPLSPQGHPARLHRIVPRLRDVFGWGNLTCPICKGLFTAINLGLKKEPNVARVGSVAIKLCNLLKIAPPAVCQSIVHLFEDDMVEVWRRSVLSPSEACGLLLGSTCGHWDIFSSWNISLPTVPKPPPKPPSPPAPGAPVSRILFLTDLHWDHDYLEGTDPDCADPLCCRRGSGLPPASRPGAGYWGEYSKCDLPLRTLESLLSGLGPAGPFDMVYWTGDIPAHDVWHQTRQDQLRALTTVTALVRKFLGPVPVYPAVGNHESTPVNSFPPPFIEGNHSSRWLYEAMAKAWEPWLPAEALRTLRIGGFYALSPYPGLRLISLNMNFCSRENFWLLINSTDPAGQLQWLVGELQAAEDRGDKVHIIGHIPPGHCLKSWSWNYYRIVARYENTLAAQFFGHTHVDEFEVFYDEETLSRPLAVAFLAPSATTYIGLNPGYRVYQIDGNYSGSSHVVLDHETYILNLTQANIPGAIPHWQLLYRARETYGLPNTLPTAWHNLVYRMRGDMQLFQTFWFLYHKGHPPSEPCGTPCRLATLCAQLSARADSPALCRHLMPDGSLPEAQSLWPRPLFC
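qHTS format. ASM enzyme prepared from human placenta hydrolyses the fluorogenic substrate HMU-PC0 (9 uM final) over 60 min at 37 °C after a 10 min compound preincubation.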
MBNL1 CUG block = MBNL1-poly(CUG) RNA binding inhibition. Potency, µM (doses to about 57.5 µM), for inactives: at the top dose activity change, negative = inhibition, most hits filed as inhibitors. Q9NR56. AID 2675. TR-FRET MBNL1-His/biotin-(CUG)12 binding, 665/545 ratio. actives 0.036% (n = 280,000); active = well fitted inhibition curve with a large enough effect in the signal ratio, with a control signal flat, not every such curve was filed as active; inconclusive = small, poorly fitted or top-dose-only effect, or effect the other way, or a change in a side signal; inactive = no such curve, though single readings can be large or run the other way; the % refers to the signal ratio; also: potency is read from the fitted curve at half-maximal effect; % is scaled to controls: 0 for no effect and ±100 for the full control effect
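MBNL1-His + Biotin-(CUG)12, cpd titration 92 nM–58 uM; Tb anti-His Ab 0.055 ng/ul, SA-XL665 5 nM (final); 60 min RT; ratiometric 665/545 nm, Ex 340 nm; normalized to buffer and full-complex controls.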
pAkt inh = inhibitors of Akt phosphorylation; Neuro2A IGF-stimulated pAkt S473 HTRF, 20 min; hits give low values; activity change, % for hits at 50 µM; actives 0.32% (n = 360,000); AID 651550; in the data active = activity change below about -80%; inconclusive = mostly about -51% to -80%; also: % is scaled to controls: 0 for no effect and ±100 for the full control effect
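Neuro2A cells in DMEM with 0.5% FBS, overnight at 37 deg C, given compound at single 50 µM final, then IGF (6 nM final) for 20 min at 37 deg C. Lysed; phospho-Akt Ser473 by HTRF after 24 h, 665/615 ratio.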
Active calls of the source: *; [ ] = remark or other dose.

Results for COc1ccccc1N1C(=O)CCC1(C#N)c1ccccc1 (stereo not drawn) ?
Menin-MLL TR inh: -20%; CXXC DNA block: 7%; Menin-MLL FL inh: -2; ASM inhibitor: 4%; MBNL1 CUG block: 7%; pAkt inh: -107%*

How did COc1cc(/C=N/NS(=O)(=O)c2ccc(C)c([N+](=O)[O-])c2)cc([N+](=O)[O-])c1O do in these assays?
Menin-MLL TR inh: 25µM*; CXXC DNA block: 8%; Menin-MLL FL inh: -8; ASM inhibitor: -8%; MBNL1 CUG block: inconclusive; pAkt inh: inactive

What do the screens show for `CCOc1ccc2nc(NC(=O)c3cccc(-c4cc5ccccc5oc4=O)c3)sc2c1`?
Menin-MLL TR inh: -28%; CXXC DNA block: 6%; Menin-MLL FL inh: 1; ASM inhibitor: 6%; pAkt inh: inactive

How did N#CCCn1cc(/C=C(\C#N)c2nc3ccccc3s2)c(-c2ccc(F)cc2)n1 do in these assays?
Menin-MLL TR inh: 8%; CXXC DNA block: 5%; Menin-MLL FL inh: inconclusive; ASM inhibitor: 14%; MBNL1 CUG block: inconclusive; pAkt inh: -88%*

How did CCOC(=O)N1CCC(n2c(SCC(=O)Nc3nccs3)nc3ccsc3c2=O)CC1 do in these assays?
Menin-MLL TR inh: 24%; CXXC DNA block: 13%; Menin-MLL FL inh: 3; ASM inhibitor: 1%; MBNL1 CUG block: 1%; pAkt inh: -81%*

What do the screens show for `O=C(NCc1ccccn1)C1CC(c2ccc(F)cc2)=NO1` (stereo not drawn)?
Menin-MLL TR inh: 5%; CXXC DNA block: 38%; Menin-MLL FL inh: 1; ASM inhibitor: 1%; MBNL1 CUG block: -10%; pAkt inh: -112%*

What do the screens show for `COc1ccc(C2(C)NC(=O)N(CC(=O)Nc3ccc4ccccc4c3)C2=O)cc1OC` (stereo not drawn)?
ASM inhibitor: -7%; pAkt inh: inactive

Results for COc1ccc(/C=N/NC(=O)c2ccccc2)cc1CN1CCN(c2ccc(F)cc2)CC1 ?
Menin-MLL TR inh: 1%; CXXC DNA block: 29%; Menin-MLL FL inh: 0; ASM inhibitor: -2%; MBNL1 CUG block: -3%; pAkt inh: inactive

What do the screens show for `O=C(CCS(=O)(=O)c1ccc(Br)cc1)N1CCN(Cc2ccccc2)CC1`?
Menin-MLL TR inh: inconclusive; CXXC DNA block: 1%; Menin-MLL FL inh: 1; ASM inhibitor: 2%; MBNL1 CUG block: -4%; pAkt inh: -109%*

Results for CCOC(=O)C1=C(C)N=C2SC(C(=O)OC)=CC(=O)N2C1c1ccc(F)cc1 (stereo not drawn) ?
Menin-MLL TR inh: 11%; CXXC DNA block: 11%; Menin-MLL FL inh: 17; ASM inhibitor: -24%; MBNL1 CUG block: 5%; pAkt inh: -87%*

Results for Cc1ccc(/C=C/C2=CC3(C)CC2(C)C(c2ccc(C)cc2)CC3=O)cc1 (stereo not drawn) ?
Menin-MLL TR inh: 10µM*; Menin-MLL FL inh: -2[11.7 µM]

What do the screens show for `Cc1ccc2c(c1)N(CC(=O)NCCCN1CCCC1)C(=O)CO2`?
Menin-MLL TR inh: -2%; CXXC DNA block: 12%; Menin-MLL FL inh: 3; ASM inhibitor: -1%; MBNL1 CUG block: 4%; pAkt inh: inactive

How did C=CCN1C(=O)C(O)(CC(=O)c2ccccc2)c2ccccc21 (stereo not drawn) do in these assays?
Menin-MLL TR inh: 0%; CXXC DNA block: 0%; Menin-MLL FL inh: 2; ASM inhibitor: 0%; MBNL1 CUG block: -4%; pAkt inh: -109%*

Results for COC(=O)CCCC[C@@H]1SC[C@@H]2NC(=O)N[C@@H]21 ?
Menin-MLL TR inh: 9%[24.8 µM]; Menin-MLL FL inh: -9

How did CCc1nnc(NC(=O)c2ccc3ccccc3n2)s1 do in these assays?
Menin-MLL TR inh: -3%; CXXC DNA block: -8%; Menin-MLL FL inh: 3; ASM inhibitor: 0%; pAkt inh: inactive

What do the screens show for `Cn1cc(SCC(=O)Nc2ccc3c(c2)OCO3)c2ccccc21`?
Menin-MLL TR inh: 12%; CXXC DNA block: -4%; Menin-MLL FL inh: 0; ASM inhibitor: -1%; MBNL1 CUG block: -4%; pAkt inh: inactive

How did CCOc1cccc(OCCCCN2CCOCC2)c1 do in these assays?
Menin-MLL TR inh: -16%; CXXC DNA block: 15%; Menin-MLL FL inh: -2; ASM inhibitor: 3%; MBNL1 CUG block: -4%; pAkt inh: -108%*

What do the screens show for `CC(=O)Nc1ccc(O)cc1[N+](=O)[O-]`?
Menin-MLL TR inh: 25%; CXXC DNA block: 6%; Menin-MLL FL inh: 3; ASM inhibitor: -2%; MBNL1 CUG block: inconclusive; pAkt inh: inactive

Results for C=CC#CC[N+]1(CC#Cc2ccccc2)CCOCC1 ?
Menin-MLL TR inh: 25µM*; CXXC DNA block: 51%; Menin-MLL FL inh: -20; ASM inhibitor: -8%; MBNL1 CUG block: -3%; pAkt inh: inactive

Results for COc1ccc(CN2CCc3ccc(NC(=O)c4ccncc4)cc3C2)c(F)c1 ?
CXXC DNA block: -5%; ASM inhibitor: 1%; MBNL1 CUG block: inconclusive; pAkt inh: inactive

Results for O=C(CCCC(=O)N(CC(=O)NC1CCCCC1)c1cccc(F)c1)Nc1ccccn1 ?
Menin-MLL TR inh: -27%; CXXC DNA block: 3%; Menin-MLL FL inh: -3; ASM inhibitor: 4%; MBNL1 CUG block: -3%; pAkt inh: inactive

Results for O=S(=O)(c1ccc(Br)cc1)N1CCN(c2cc(-c3ccccc3)nc3ncnn23)CC1 ?
Menin-MLL TR inh: 3%; CXXC DNA block: 24%; Menin-MLL FL inh: 7; ASM inhibitor: -7%; MBNL1 CUG block: 1%

What do the screens show for `Cc1cc2[nH]c(=O)c(=O)[nH]c2cc1S(=O)(=O)N1CCN(c2cccc(C(F)(F)F)c2)CC1`?
Menin-MLL TR inh: inconclusive; CXXC DNA block: 10%; Menin-MLL FL inh: -2; ASM inhibitor: 20µM*; MBNL1 CUG block: 8%; pAkt inh: inactive

Results for N#Cc1c(SCC(N)=O)nc(-c2ccccc2)c2c1CCCC2 ?
Menin-MLL TR inh: -7%; CXXC DNA block: 1%; Menin-MLL FL inh: -1; ASM inhibitor: -1%; MBNL1 CUG block: 21%; pAkt inh: -111%*

How did Cc1cccc(NCc2ccccc2O)c1 do in these assays?
Menin-MLL TR inh: 19%; CXXC DNA block: 6%; Menin-MLL FL inh: 3; ASM inhibitor: -4%; MBNL1 CUG block: 2%; pAkt inh: -101%*

Results for O=C(Nc1nc(-c2ccccc2)cs1)C1c2ccccc2Oc2ccccc21 ?
Menin-MLL TR inh: 18µM*; CXXC DNA block: 11%; Menin-MLL FL inh: 3; ASM inhibitor: -9%; MBNL1 CUG block: 2%; pAkt inh: inactive

Screening results from PubChem.
